For experiment [1], the target named is Nuclear receptor coactivator 3 (Homo sapiens) (UniProt Q9Y6Q9). Briefly: NCOA3 GAL4-fusion reporter inhibition – cell-based, luminescence, quadruplicate, confirmation (AID 588792;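 active = mean inhibition over 43.08%, the solvent-only control mean plus 3 SD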;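 also: 0% = DMSO treated cells and 100% = gossypol at 36 µM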). As to conditions: HEK293 GAL4-SRC3 luciferase reporter, at 3.6 µM, hits give high values. Background: Reporter assays use an easily measured gene product as a stand-in for the process of interest.
Sequence of Nuclear receptor coactivator 3 (Homo sapiens) (Q9Y6Q9 whole entry, looked up, the tested form may be a part): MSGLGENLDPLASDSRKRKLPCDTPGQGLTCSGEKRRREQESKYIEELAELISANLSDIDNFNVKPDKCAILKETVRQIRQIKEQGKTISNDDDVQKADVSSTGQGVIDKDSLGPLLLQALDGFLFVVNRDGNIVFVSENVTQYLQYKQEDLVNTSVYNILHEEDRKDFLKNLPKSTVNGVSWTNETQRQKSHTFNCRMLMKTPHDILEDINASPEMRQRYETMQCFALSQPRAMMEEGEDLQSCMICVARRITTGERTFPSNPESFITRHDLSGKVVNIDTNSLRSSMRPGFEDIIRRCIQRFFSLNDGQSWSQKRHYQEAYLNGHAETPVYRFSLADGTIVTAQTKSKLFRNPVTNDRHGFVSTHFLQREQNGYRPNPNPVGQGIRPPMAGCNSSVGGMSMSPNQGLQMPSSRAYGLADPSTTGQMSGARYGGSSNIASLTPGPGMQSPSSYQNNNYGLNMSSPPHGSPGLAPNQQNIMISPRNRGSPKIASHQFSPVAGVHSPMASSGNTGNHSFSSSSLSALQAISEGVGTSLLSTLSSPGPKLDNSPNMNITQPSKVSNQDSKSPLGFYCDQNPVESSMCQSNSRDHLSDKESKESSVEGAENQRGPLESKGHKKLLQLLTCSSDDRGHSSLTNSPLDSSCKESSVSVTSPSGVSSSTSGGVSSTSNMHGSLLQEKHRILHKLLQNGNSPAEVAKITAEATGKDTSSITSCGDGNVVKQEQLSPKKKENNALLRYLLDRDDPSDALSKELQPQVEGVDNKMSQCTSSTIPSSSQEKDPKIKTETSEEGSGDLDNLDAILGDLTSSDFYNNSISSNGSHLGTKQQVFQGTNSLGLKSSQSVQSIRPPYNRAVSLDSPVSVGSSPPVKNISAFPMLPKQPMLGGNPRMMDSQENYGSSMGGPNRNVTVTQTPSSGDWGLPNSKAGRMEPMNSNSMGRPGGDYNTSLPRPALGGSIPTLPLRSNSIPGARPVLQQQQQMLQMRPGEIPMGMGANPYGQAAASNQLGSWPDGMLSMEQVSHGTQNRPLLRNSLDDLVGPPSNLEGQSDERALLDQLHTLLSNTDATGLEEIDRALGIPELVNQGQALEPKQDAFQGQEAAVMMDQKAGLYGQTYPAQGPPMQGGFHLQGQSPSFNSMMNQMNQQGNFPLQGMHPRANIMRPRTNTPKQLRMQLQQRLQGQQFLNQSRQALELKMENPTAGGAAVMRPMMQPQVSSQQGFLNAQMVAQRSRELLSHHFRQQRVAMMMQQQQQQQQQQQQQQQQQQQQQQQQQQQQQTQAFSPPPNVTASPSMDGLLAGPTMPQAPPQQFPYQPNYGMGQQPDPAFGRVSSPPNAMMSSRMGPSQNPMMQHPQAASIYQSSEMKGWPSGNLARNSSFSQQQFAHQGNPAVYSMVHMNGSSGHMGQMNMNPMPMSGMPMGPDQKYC

Experiment [2] concerns transactivating tegument protein VP16 (Human herpesvirus 1), Gal4-VP16 luciferase reporter. Briefly: repression of VP16-driven luciferase reporter – cell-based, luminescence, high throughput, counter-screen for SRC3 inhibitor project (AID 588794; in the data active = inhibition above about 30%). To be noted: mammalian cells, at 3.6 µM, hits give high values.
The target in experiment [3] is Nuclear receptor coactivator 1 (Homo sapiens) (UniProt Q15788). Briefly: NCOA1 GAL4-fusion reporter inhibition – cell-based, luminescence, quadruplicate, confirmation (AID 588820;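 active = mean inhibition above 46.68%, the untreated control wells mean plus 3 SD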;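 also: 0% = DMSO wells and 100% = gossypol 36 µM treated wells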). To be noted: HEK293 GAL4-SRC1 luciferase reporter, at 3.6 µM, hits give high values.
Sequence of Nuclear receptor coactivator 1 (Homo sapiens) (Q15788 whole entry, looked up, the tested form may be a part): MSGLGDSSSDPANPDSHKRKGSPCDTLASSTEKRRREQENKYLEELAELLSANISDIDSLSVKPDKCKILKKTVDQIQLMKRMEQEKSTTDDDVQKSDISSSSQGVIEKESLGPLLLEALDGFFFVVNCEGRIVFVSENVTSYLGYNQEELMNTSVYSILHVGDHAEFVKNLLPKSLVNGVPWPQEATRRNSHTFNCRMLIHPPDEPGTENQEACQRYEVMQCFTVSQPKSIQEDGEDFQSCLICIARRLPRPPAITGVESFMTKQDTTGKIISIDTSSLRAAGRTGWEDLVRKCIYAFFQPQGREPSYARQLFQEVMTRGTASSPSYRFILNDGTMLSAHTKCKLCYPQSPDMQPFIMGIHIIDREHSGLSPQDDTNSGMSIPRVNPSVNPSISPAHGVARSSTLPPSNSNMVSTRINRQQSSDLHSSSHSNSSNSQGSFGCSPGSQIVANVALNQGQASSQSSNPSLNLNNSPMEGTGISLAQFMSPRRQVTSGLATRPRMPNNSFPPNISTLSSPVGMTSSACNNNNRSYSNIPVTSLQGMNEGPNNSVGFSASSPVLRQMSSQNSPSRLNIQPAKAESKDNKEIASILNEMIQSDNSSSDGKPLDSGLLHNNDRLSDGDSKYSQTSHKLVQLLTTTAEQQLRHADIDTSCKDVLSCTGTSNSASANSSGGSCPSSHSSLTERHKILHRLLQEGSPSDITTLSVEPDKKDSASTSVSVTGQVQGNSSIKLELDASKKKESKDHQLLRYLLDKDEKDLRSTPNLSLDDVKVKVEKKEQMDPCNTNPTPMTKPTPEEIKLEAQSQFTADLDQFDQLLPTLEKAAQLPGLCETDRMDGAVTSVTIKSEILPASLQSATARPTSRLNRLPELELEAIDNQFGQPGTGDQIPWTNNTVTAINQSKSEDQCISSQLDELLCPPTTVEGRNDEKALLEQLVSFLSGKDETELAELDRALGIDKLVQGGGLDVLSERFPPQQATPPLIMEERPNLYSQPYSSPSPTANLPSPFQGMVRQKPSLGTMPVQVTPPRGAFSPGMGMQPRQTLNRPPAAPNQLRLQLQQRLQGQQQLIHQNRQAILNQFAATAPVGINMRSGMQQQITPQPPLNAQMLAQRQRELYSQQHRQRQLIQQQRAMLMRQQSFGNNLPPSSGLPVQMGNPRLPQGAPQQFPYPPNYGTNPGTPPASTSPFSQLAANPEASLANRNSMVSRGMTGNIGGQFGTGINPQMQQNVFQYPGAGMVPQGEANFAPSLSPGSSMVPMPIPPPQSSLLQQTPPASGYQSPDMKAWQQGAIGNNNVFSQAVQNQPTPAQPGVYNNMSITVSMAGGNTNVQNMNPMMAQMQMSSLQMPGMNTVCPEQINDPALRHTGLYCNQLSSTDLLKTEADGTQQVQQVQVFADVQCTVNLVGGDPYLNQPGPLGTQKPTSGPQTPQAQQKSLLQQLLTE
Experiment [4] is described as follows: repression of VP16-driven luciferase reporter – cell-based, luminescence, high throughput, counter-screen for SRC1 inhibitor project (AID 588824; in the data active = inhibition above about 25%). As to conditions: cell-based VP16 transactivation luciferase luminescence; at 3.6 µM; hits give high values.
Experiment [5] can be described thus: StAR promoter reporter inhibitors, counter-screen for LRH-1 inverse agonist project, cell-based, luminescence, high throughput (AID 651611; in the data active = inhibition above about 28%). As to conditions: StAR promoter luciferase reporter counterscreen, at 3.6 µM, hits give high values.
Experiment [6] addresses Nuclear receptor subfamily 5 group A member 2 (Homo sapiens) (UniProt O00482). Description: NR5A2 activity suppression in reporter cells – cell-based, luminescence, confirmation (AID 651613; in the data active = inhibition above about 42%;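 also: HEK293T cells co-transfected with LRH-1 and StAR promoter luciferase reporter; 0% = vehicle wells and 100% = parental cells lacking receptor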). To be noted: cell-based LRH-1 luciferase reporter, inverse agonism; at 3.6 µM; hits give high values.
The target of experiment [7] is Steroidogenic factor 1 (Homo sapiens) (UniProt Q13285). Description: inverse agonism at SF1 nuclear receptor – cell-based, luminescence, high throughput, counter-screen for LRH-1 inverse agonist project (AID 651614).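 Also: cells cotransfected with StAR promoter reporter and SF1 expression vector; 0% = vehicle on cells with receptor and 100% = vehicle on cells lacking receptor.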 To be noted: cell-based SF1 luciferase reporter, at 3.6 µM, hits give high values. In general terms: Counterscreens check selectivity or assay interference.
Sequence of Steroidogenic factor 1 (Homo sapiens) (Q13285 whole entry, looked up): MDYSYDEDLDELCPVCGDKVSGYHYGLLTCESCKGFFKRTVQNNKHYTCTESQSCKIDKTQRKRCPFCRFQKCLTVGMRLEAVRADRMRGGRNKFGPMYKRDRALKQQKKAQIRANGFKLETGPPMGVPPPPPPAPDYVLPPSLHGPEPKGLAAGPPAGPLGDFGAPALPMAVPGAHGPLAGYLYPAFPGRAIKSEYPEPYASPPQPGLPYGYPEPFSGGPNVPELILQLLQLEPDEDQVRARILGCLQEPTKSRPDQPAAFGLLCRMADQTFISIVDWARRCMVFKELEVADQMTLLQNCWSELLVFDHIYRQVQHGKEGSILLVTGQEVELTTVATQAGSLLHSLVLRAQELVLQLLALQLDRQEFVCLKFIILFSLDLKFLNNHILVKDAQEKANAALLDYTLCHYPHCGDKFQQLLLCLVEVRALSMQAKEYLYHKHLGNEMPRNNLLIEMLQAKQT

Experiment [8] is described as follows: compounds suppressing VP16-driven luciferase signal – cell-based, luminescence, high throughput, counter-screen for LRH-1 inverse agonist project (AID 651615; in the data active = inhibition above about 33%). As to conditions: Gal4-VP16 luciferase reporter cells, at 3.6 µM, hits give high values.

Structures are written as SMILES. A number with no mark means an inactive call. Activity calls are given as the source filed them. Rule as the data show it, unless noted: active = inhibition above about 44%; inactive = the rest.

Sequence of Nuclear receptor subfamily 5 group A member 2 (Homo sapiens) (O00482 whole entry, looked up): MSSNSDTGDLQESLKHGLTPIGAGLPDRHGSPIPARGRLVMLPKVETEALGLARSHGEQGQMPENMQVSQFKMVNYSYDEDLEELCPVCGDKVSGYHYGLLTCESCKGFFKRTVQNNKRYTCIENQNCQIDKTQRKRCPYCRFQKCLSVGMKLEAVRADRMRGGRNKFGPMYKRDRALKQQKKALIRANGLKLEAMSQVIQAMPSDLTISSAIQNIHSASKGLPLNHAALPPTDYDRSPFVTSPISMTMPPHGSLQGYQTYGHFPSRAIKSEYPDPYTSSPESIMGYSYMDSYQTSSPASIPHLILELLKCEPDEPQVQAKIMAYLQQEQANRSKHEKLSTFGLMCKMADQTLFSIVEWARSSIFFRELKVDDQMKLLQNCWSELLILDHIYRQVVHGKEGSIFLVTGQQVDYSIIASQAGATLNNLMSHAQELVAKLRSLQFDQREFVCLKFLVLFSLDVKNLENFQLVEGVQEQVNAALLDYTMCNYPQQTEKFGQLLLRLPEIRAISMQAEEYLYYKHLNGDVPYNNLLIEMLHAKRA

The term inhibition denotes the change of the read-out against control, counted positive when it falls. As to `CCCC(=O)NC(c1ccc(Cl)cc1)c1ccc2cccnc2c1O` (centres undefined), the inhibition was 31% in experiment [1]; 28% in experiment [2]; 15.5% in experiment [3]; 40.2% (active) in experiment [4]; 71.8% (active) in experiment [5]; 83.3% (active) in experiment [6]. Moreover, the inhibition was 74.9% (active) in experiment [7] and 74.8% (active) in experiment [8].
For the molecule `Cc1nc(N)nc(N)c1/C=C/C(C)(C)c1ccc(Cl)cc1`, the inhibition in experiment [1] is 70% (active); in experiment [2] it was 29.5% (active); in experiment [3], 62.2% (active); in experiment [4] it was 28.5% (active); in experiment [5], 78.5% (active); in experiment [6] it was 62.7% (active). In addition, the inhibition in experiment [7] is 56.5% (active); in experiment [8] it was 28.6%.
As to `Cc1ccc(S(=O)(=O)/N=C2\C=C(Nc3ccc(O)cc3)C(=O)c3ccccc32)cc1`, the inhibition was 91.8% (active) in experiment [1]; 83.1% (active) in experiment [2]; 71.1% (active) in experiment [3]; 86.3% (active) in experiment [4]; 90.3% (active) in experiment [5]; 106% (active) in experiment [6]. For the same molecule, the inhibition in experiment [7] is 94.6% (active); in experiment [8] it was 96% (active).
With `COc1cccc(/C=N/Nc2ncnc3scc(-c4ccccc4)c23)c1O`, the inhibition is 83.3% (active) in experiment [1]; 70.3% (active) in experiment [2]; 76.8% (active) in experiment [3]; 65.2% (active) in experiment [4]; 89.1% (active) in experiment [5]; 103% (active) in experiment [6]. For the same molecule, the inhibition in experiment [7] is 89.4% (active); in experiment [8] it was 65.1% (active).
Turning to `NCCCNc1nc(N)c([N+](=O)[O-])c(NC2CCCCC2)n1`, the inhibition in experiment [1] is 62.2% (active); in experiment [2] it was 42.4% (active); in experiment [3] it was 7.71%; in experiment [4], 27.1% (active); in experiment [5], 84.7% (active); in experiment [6], 98.5% (active). Further, the inhibition in experiment [7] was 82.5% (active); in experiment [8] it was 88.1% (active).
Regarding `Nc1nc2c(nnn2C2CC(O)C(CO)O2)c(=O)[nH]1` (centres undefined), the inhibition in experiment [1] was 78.7% (active); in experiment [2], 13.7%; in experiment [3] it was 13.6%; in experiment [4], 3.11%; in experiment [5], 51.8% (active); in experiment [6], 53.9% (active). Also, the inhibition was 44.1% (active) in experiment [7] and 9.15% in experiment [8].
Take `COc1cccc(/C=N\NC(=O)c2ccc(Cn3cc(Br)c([N+](=O)[O-])n3)o2)c1O`: the inhibition in experiment [1] was 33%; in experiment [2], 38.4% (active); in experiment [3], 35%; in experiment [4] it was 29.9% (active); in experiment [5], 63.8% (active); in experiment [6], 74.5% (active). Further, the inhibition in experiment [7] is 71.3% (active); in experiment [8], 73.2% (active).
Regarding `COc1ccc(-c2oc3ccc(N4CCOCC4)cc3c2C#CCO)cc1`, the inhibition in experiment [1] is 10.8%; in experiment [2], 21.3%; in experiment [3], -22.7%; in experiment [4], 18.5%; in experiment [5], 54.3% (active); in experiment [6], 55.7% (active). Besides, the inhibition in experiment [7] was 62% (active); in experiment [8] it was 53.4% (active).
As for `O=C(O)C1CCCN1c1nc(-c2ccc(Cl)c(Cl)c2)cc(C(F)(F)F)n1` (centres undefined), the inhibition in experiment [1] is 53.8% (active); in experiment [2] it was 74.4% (active); in experiment [3] it was 48.3% (active); in experiment [4], 72.8% (active); in experiment [5], 74.5% (active); in experiment [6], 97.4% (active). Further, the results for the inhibition in experiment [7] and in experiment [8] were 91.4% (active) and 78.2% (active), respectively.
Take `COC(=O)C12OCC34C(CC5C(C)=C(O)C(=O)CC5(C)C3C(O)C1O)OC(=O)C(OC(=O)C=C(C)C)C24` (centres undefined): the inhibition was 97.3% (active) in experiment [1]; 96.7% (active) in experiment [2]; 95.2% (active) in experiment [3]; 96.3% (active) in experiment [4]; 96.9% (active) in experiment [5]; 110% (active) in experiment [6]. In addition, the inhibition in experiment [7] is 98.5% (active); in experiment [8], 97.6% (active).
For the molecule `Cc1ccc(/C=C/c2ccc(N(C)C)cc2)[n+](C)c1`, the inhibition was 36.3% in experiment [1]; 56% (active) in experiment [2]; 11.4% in experiment [3]; 50.1% (active) in experiment [4]; 41.5% (active) in experiment [5]; 78.5% (active) in experiment [6]. Further, the inhibition in experiment [7] is 73% (active); in experiment [8] it was 67.4% (active).
For `CCOC(=O)c1cc2c(=Cc3ccc(N(C)C)cc3)c3ccccc3n2[n+]1C`, the inhibition is 46.2% (active) in experiment [1]; 63.4% (active) in experiment [2]; 22.9% in experiment [3]; 59.5% (active) in experiment [4]; 49.3% (active) in experiment [5]; 105% (active) in experiment [6]. The values for the inhibition in experiment [7] and in experiment [8] were 85.7% (active) and 90.4% (active), respectively.
Consider `O=C(NC(Nc1nc2ccc([N+](=O)[O-])cc2s1)(C(F)(F)F)C(F)(F)F)c1cccnc1`, for which the inhibition in experiment [1] is 62.8% (active); in experiment [2] it was 75.3% (active); in experiment [3] it was 26.9%; in experiment [4], 75.3% (active); in experiment [5] it was 81.4% (active); in experiment [6] it was 104% (active). The values for the inhibition in experiment [7] and in experiment [8] were 95.1% (active) and 88.7% (active), respectively.

The values above are taken from PubChem BioAssay.
